This note sets out measurements from PubChem BioAssay AID492948 (National Center for Advancing Translational Sciences (NCATS), 2010).

SMILES strings stand for the structures. Inconclusive results are not listed. Calls of active or inactive are those of the source. Calls follow the shape of the dose curve; as a rule, active = well fitted activation curve with a large enough effect; inconclusive = small, poorly fitted or top-dose-only effect; inactive = no such curve, though single readings can be large or run the other way.
Potency is read from the fitted curve at half-maximal effect.

This experiment is described as follows: qHTS Assay for Agonists of the Relaxin Receptor RXFP1: V1B Hit Validation.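 Also: counter-screen in HEK293 cells expressing V1B rather than RXFP1 for selectivity; nearly all actives have a fitted effect of over 65% in size.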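 As to activation: cAMP accumulation with PDE4 inhibitor Ro 20-1724 present during compound exposure.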 As to conditions: HEK293 V1B cells, cAMP TR-FRET, 30 min; series mostly up to 115 µM. Summed up:
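HEK293 cells (2000/well) were exposed to compounds for 30 min at 37C with PDE4 inhibitor Ro 20174. cAMP was read by TR-FRET after lysis, normalized to buffer and 29 nM porcine relaxin, and EC50 was fitted by Hill equation.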
For orientation: qHTS replaces the single test concentration by a dilution series.
As for `CC1CCN(S(=O)(=O)c2ccc3nc(N4CCN(c5ccccc5)CC4)ccc3c2)CC1`, the Potency was 13.8 µM (active).

Take `Cn1c(=O)c2sccc2n2c(CCCC(=O)NCc3ccco3)nnc12`: the Potency is 34.6 µM (active).

Take `Cn1c(=O)c2sccc2n2c(CCCC(=O)NCc3cccnc3)nnc12`: the Potency was 19.4 µM (active).

Take `Cc1nn(CCCC(=O)NCc2ccc(F)cc2)c(=O)c2nccn12`: the Potency is 38.9 µM (active).

Turning to `CCC(Sc1ccc2nnc(-c3cccnc3)n2n1)C(=O)O` (configuration not stated), the Potency is 17.3 µM (active).

Take `Cc1ccccc1OCC(=O)Nc1sc(C(=O)Nc2cccc(C)c2C)c(C)c1C#N`: the Potency is 6.15 µM (active).

For `CN(C)S(=O)(=O)c1ccc(C(=O)OCC(=O)Nc2cccnc2Cl)cc1`, the Potency was 19.4 µM (active).

In the case of `Cc1cc(C)c(C(=O)CSc2n[nH]c(=O)n2C2CC2)cc1C`, the Potency entry is “inactive”.

Take `CCN(CC)S(=O)(=O)c1ccc2c(c1)nc(SCc1nc3ccsc3c(=O)[nH]1)n2CC`: the Potency is 0.245 µM (active).

Turning to `COc1ccc(/C=C2/SC(=O)N(CC(=O)Nc3cc(C)on3)C2=O)cc1OC`, the Potency entry was “inactive”.

Consider `CC[N+](CC)(CCCCS(=O)(=O)[O-])CCNP1(=O)C=C(c2ccccc2)OC(c2ccccc2)=C1`, for which the Potency is 38.9 µM (active).

With `CCN(CC)S(=O)(=O)c1ccc(C)c(NC(=O)Cn2cnc3cc([N+](=O)[O-])ccc3c2=O)c1`, the Potency was 34.6 µM (active).

Take `Cc1cccn2c(=O)c(/C=C3\SC(=S)NC3=O)c(NCCCN3CCOCC3)nc12`: the Potency is 4.35 µM (active).

In the case of `CCNc1nc(NCC)nc(N(C)/N=C/c2ccco2)n1`, the Potency entry is “inactive”.

With `CC1(C)Cc2nc3sc4c(SCC(=O)NC(c5ccccc5)c5ccccc5)ncnc4c3cc2CO1`, the Potency was 3.46 µM (active).

As for `COc1ccc(CN2C(=O)c3cccnc3C2=O)cc1S(=O)(=O)N1CCCCC1C` (configuration not stated), the Potency was 8.68 µM (active).

`CCN(c1ccccc1)S(=O)(=O)c1ccc(OC)c(NC(=O)C2CC(=O)N(Cc3ccccc3)C2)c1` (configuration not stated): the Potency entry was “inactive”.

Turning to `CCN(CC)CCCN1C=C2C(=O)C(C)(OC(=O)C3CCCC3)C(=O)C=C2C=C1c1ccsc1` (configuration not stated), the Potency result is “inactive”.

Regarding `Nc1cc2ccncc2c2ccccc12`, the Potency result is “inactive”.

In the case of `CCCN(CCC)S(=O)(=O)c1cc(CN2C(=O)c3cccnc3C2=O)ccc1OC`, the Potency was 30.9 µM (active).

As for `CCOP1(=O)OCC2OC(n3cnc4c(N)ncnc43)C(O)C2O1` (configuration not stated), the Potency is 12.3 µM (active).

For `Cc1ccccc1NC(=O)c1ccccc1NC(=O)c1ccco1`, the Potency entry was “inactive”.

As for `COc1ccccc1CNS(=O)(=O)c1cc(CN2C(=O)c3cccnc3C2=O)ccc1OC`, the Potency was 27.5 µM (active).

Regarding `O=C(O)CSc1ccnc2cc(Cl)ccc12`, the Potency is 21.8 µM (active).

For `NCCNC(=O)Cc1ccc(NC(=O)Cc2ccc(Nc3ncnc4c3ncn4[C@@H]3O[C@H](CO)[C@@H](O)[C@H]3O)cc2)cc1`, the Potency is 2.75 µM (active).

Consider `Cn1c(N)c(C(=O)CSc2nn(-c3ccc(F)cc3)c(=S)s2)c(=O)n(C)c1=O`, for which the Potency was 19.4 µM (active).

For the compound `COc1ccc(-n2nnc3c(=O)n(CC(=O)NCC4CCCO4)cnc32)cc1` (configuration not stated), the Potency is 9.74 µM (active).

For the compound `O=c1c2ccccc2cnn1Cc1n[nH]c(=S)n1-c1ccc(F)c(Cl)c1`, the Potency was 21.9 µM (active).

For the compound `CC(=O)Nc1ccc(NC(=O)CSc2ccc3nnc(-c4cccnc4)n3n2)cc1`, the Potency was 13.8 µM (active).

For `O=C(O)CNC(=O)c1ccccc1NC(=O)c1ccco1`, the Potency entry is “inactive”.

Take `CCC(Sc1ccc2nnc(-c3cccnc3)n2n1)C(=O)OC` (configuration not stated): the Potency is 19.4 µM (active).

For `COc1ccc(C(=O)Nc2ccc(S(=O)(=O)Nc3onc(C)c3C)cc2)c(OC)c1`, the Potency was 14.9 µM (active).

As to `CC(C)n1c(SCC(=O)N2CCN(C(=O)c3ccco3)CC2)nc2c1c(=O)n(C)c(=O)n2C`, the Potency was 6.9 µM (active).

Take `O=C(Nc1ccccc1C(=O)NCc1ccco1)c1ccco1`: the Potency entry is “inactive”.

For `CCC(=O)Nc1ccc(NC(=O)CSc2nc3c(c(=O)n(C)c(=O)n3C)n2CC)cc1`, the Potency is 38.9 µM (active).

Consider `CC1CCCN(C(=O)COC(=O)CNC(=O)c2sc3ccccc3c2Cl)C1` (configuration not stated), for which the Potency is 8.68 µM (active).

`O=C(Nc1ccccc1C(=O)NCc1ccccc1)c1ccco1`: the Potency entry was “inactive”.
